The values that follow come from PubChem BioAssay (EPA / NIEHS).

The source made the active and inactive calls. Rule for the calls: active = hit-call score of the fitted dose curve at least 0.9, where 1 is the maximum; inactive = score below 0.9.

Read-out in assay [1]: Interleukin-8 (IL8), CXCL8 (gene 3576)
The experiment in a line: BSK_CASM3C_IL8: BioMAP Diversity Plus: CASM3C Assay for Interleukin-8 (IL8) Biomarker Activity (AID 2283042).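 Note: IL-8 protein level quantified by ELISA.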 The settings on record: primary human coronary artery smooth muscle cells; actives raise or lower the signal.

Read-out in assay [2]: Human Leukocyte Antigen - DR isotype (HLADR), HLA-DRA (gene 3122)
Put plainly: BSK_CASM3C_HLADR: BioMAP Diversity Plus: CASM3C Assay for Human Leukocyte Antigen - DR isotype (HLADR) Biomarker Activity (AID 2283043).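 Note: cell-surface HLA-DR protein level quantified by ELISA.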 As to conditions: primary human coronary artery smooth muscle cells; actives raise or lower the signal.

Read-out in assay [3]: Macrophage colony-stimulating factor (MCSF), CSF1 (gene 1435)
The experiment in a line: BSK_CASM3C_MCSF: BioMAP Diversity Plus: CASM3C Assay for Macrophage colony-stimulating factor (MCSF) Biomarker Activity (AID 2283044).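 Note: M-CSF protein amount quantified by ELISA after 24 h exposure.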 As to conditions: primary human coronary artery smooth muscle cells; actives raise or lower the signal.

Read-out in assay [4]: Low-density lipoprotein receptor (LDLR), LDLR (gene 3949)
The experiment in a line: BSK_CASM3C_LDLR: BioMAP Diversity Plus: CASM3C Assay for Low-density lipoprotein receptor (LDLR) Biomarker Activity (AID 2283045).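 Note: LDLR protein level on the cell surface quantified by ELISA.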 As to conditions: primary human coronary artery smooth muscle cells; actives raise or lower the signal.

Read-out in assay [5]: Monocyte Chemoattractant Protein-1 (MCP1), CCL2 (gene 6347)
The experiment in a line: BSK_CASM3C_MCP1: BioMAP Diversity Plus: CASM3C Assay for Monocyte Chemoattractant Protein-1 (MCP1) Biomarker Activity (AID 2283046).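 Note: MCP-1 level quantified by ELISA 24 h after dosing.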 As to conditions: primary human coronary artery smooth muscle cells; actives raise or lower the signal.

The nature of assay [6]: BSK_CASM3C_Proliferation: Cell Proliferation Assessment in the BioMAP Diversity Plus: CASM3C Assay (AID 2283047).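 Note: sulforhodamine B total protein stain as relative cell number at 560 nm; sub-confluent cells exposed 48 h before staining; fitted both ways against DMSO so gain or loss of cell number.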 As to conditions: primary human coronary artery smooth muscle cells.
Read-out in assay [7]: Monokine induced gamma interferon (MIG), CXCL9 (gene 4283)
Put plainly: BSK_CASM3C_MIG: BioMAP Diversity Plus: CASM3C Assay for Monokine induced gamma interferon (MIG) Biomarker Activity (AID 2283048).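 Note: MIG protein level measured by ELISA.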 As to conditions: primary human coronary artery smooth muscle cells; actives raise or lower the signal.

Read-out in assay [8]: serum amyloid A (SAA), SAA1 (gene 6288)
Put plainly: BSK_CASM3C_SAA: BioMAP Diversity Plus: CASM3C Assay for serum amyloid A (SAA) Biomarker Activity (AID 2283049).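 Note: SAA protein level quantified by ELISA.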 As to conditions: primary human coronary artery smooth muscle cells; actives raise or lower the signal.

A short description of assay [9]: BSK_CASM3C_SRB: Viability Assessment in the BioMAP Diversity Plus: CASM3C Assay (AID 2283050).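 Note: cells exposed to compound for 24 h.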 As to conditions: primary human coronary artery smooth muscle cells.
Read-out in assay [10]: Thrombomodulin, THBD (gene 7056)
The experiment in a line: BSK_CASM3C_Thrombomodulin: BioMAP Diversity Plus: CASM3C Assay for Thrombomodulin Biomarker Activity (AID 2283051).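 Note: thrombomodulin protein level measured by ELISA 24 h after dosing.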 The settings on record: primary human coronary artery smooth muscle cells; actives raise or lower the signal.

Read-out in assay [11]: Tissue Factor, F3 (gene 2152)
The experiment in a line: BSK_CASM3C_TissueFactor: BioMAP Diversity Plus: CASM3C Assay for Tissue Factor Biomarker Activity (AID 2283052).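 Note: cell surface tissue factor protein level read by ELISA.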 The settings on record: primary human coronary artery smooth muscle cells; actives raise or lower the signal.

Read-out in assay [12]: Interferon-gamma inducible Protein 10 (IP10), CXCL10 (gene 3627)
The experiment in a line: BSK_hDFCGF_IP10: BioMAP Diversity Plus: hDFCGF Assay for Interferon-gamma inducible Protein 10 (IP10) Biomarker Activity (AID 2283053). The settings on record: primary human foreskin fibroblasts; actives raise or lower the signal. An outline of the steps: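 Primary human foreskin fibroblasts exposed to chemicals for 24 h. IP-10 measured by ELISA; changes fitted bidirectionally against DMSO baseline.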

Read-out in assay [13]: Urokinase-type plasminogen activator receptor (uPAR), PLAUR (gene 5329)
The experiment in a line: BSK_CASM3C_uPAR: BioMAP Diversity Plus: CASM3C Assay for Urokinase-type plasminogen activator receptor (uPAR) Biomarker Activity (AID 2283054).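 Note: cell-surface uPAR protein level quantified by ELISA.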 The settings on record: primary human coronary artery smooth muscle cells; actives raise or lower the signal.

Read-out in assay [14]: Vascular cell adhesion molecule 1 (VCAM1), VCAM1 (gene 7412)
Put plainly: BSK_CASM3C_VCAM1: BioMAP Diversity Plus: CASM3C Assay for Vascular cell adhesion molecule 1 (VCAM1) Biomarker Activity (AID 2283055).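 Note: VCAM-1 protein level quantified by ELISA on the cells.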 The settings on record: primary human coronary artery smooth muscle cells; actives raise or lower the signal.

Read-out in assay [15]: Collagen III, COL3A1 (gene 1281)
Put plainly: BSK_hDFCGF_CollagenIII: BioMAP Diversity Plus: hDFCGF Assay for Collagen III Biomarker Activity (AID 2283056). The settings on record: primary human foreskin fibroblasts; actives raise or lower the signal. An outline of the steps: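 Response relative to DMSO, fitted in both directions, reflects ELISA-measured collagen III in human primary skin fibroblasts 24 h after compound addition.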

Read-out in assay [16]: Epidermal growth factor receptor (EGFR), EGFR (gene 1956)
Put plainly: BSK_hDFCGF_EGFR: BioMAP Diversity Plus: hDFCGF Assay for Epidermal growth factor receptor (EGFR) Biomarker Activity (AID 2283057). As to conditions: primary human foreskin fibroblasts; actives raise or lower the signal. An outline of the steps: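 Primary human foreskin fibroblasts (hDFCGF system), sampled 24 h after dosing; EGFR quantified by ELISA. Bidirectional fit relative to DMSO baseline; SRB total-protein staining in parallel cultures for cytotoxicity.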

Read-out in assay [17]: Interleukin-8 (IL8), CXCL8 (gene 3576)
Put plainly: BSK_hDFCGF_IL8: BioMAP Diversity Plus: hDFCGF Assay for Interleukin-8 (IL8) Biomarker Activity (AID 2283058). The settings on record: primary human foreskin fibroblasts; actives raise or lower the signal. An outline of the steps: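 Fibroblast monolayers (human foreskin, hDFCGF) received test chemical for 24 h before ELISA detection of IL-8; either increases or decreases relative to DMSO count as activity.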

The nature of assay [18]: BSK_hDFCGF_Proliferation: Cell Proliferation Assessment in the BioMAP Diversity Plus: hDFCGF Assay (AID 2283059).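 Note: curves fitted for both rise and fall of signal versus DMSO baseline.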 The settings on record: primary human foreskin fibroblasts. An outline of the steps: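 This proliferation readout used SRB total-protein staining of human foreskin fibroblasts […], normalized to DMSO with bidirectional curve fitting.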
Read-out in assay [19]: Macrophage colony-stimulating factor (MCSF), CSF1 (gene 1435)
The experiment in a line: BSK_hDFCGF_MCSF: BioMAP Diversity Plus: hDFCGF Assay for Macrophage colony-stimulating factor (MCSF) Biomarker Activity (AID 2283060). The settings on record: primary human foreskin fibroblasts; actives raise or lower the signal. An outline of the steps:
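fibroblasts (human foreskin, primary), 24 h post-dose; M-CSF by ELISA; bidirectional fit, DMSO = baseline.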

A short description of assay [20]: BSK_hDFCGF_SRB: Viability Assessment in the BioMAP Diversity Plus: hDFCGF Assay (AID 2283061).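 Note: cells exposed to compound for 24 h before the read.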 The settings on record: primary human foreskin fibroblasts. An outline of the steps:
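SRB-based viability read on primary human skin fibroblasts at 24 h: TCA fixation, 0.1% dye, 560 nm. Gain or loss of signal is fitted against the DMSO negative control.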

Take `CCOCCOCCO`: the outcome in assay [1], in assay [2], in [3], in [4], in assay [5] and in [6] was inactive. Further, the result in assay [7], in assay [8], in assay [9], in [10], in assay [11] and in assay [12] was inactive. For the same compound, the result in [13], in [14], in assay [15], in assay [16], in assay [17] and in assay [18] was inactive. The outcome in assay [19] and in assay [20] was inactive.
`CN(C)C(=O)NC1(c2ccccc2)CCN(CC[C@@]2(c3ccc(F)c(F)c3)CN(C(=O)c3ccccc3)CCO2)CC1`: the result in assay [1], in [2], in [3], in [4], in [5] and in assay [6] was inactive. Moreover, the outcome in assay [7], in assay [8], in assay [9], in assay [10], in assay [11] and in assay [12] was inactive. For the same compound, the result in assay [13], in assay [14], in [15], in assay [16], in assay [17] and in assay [19] was inactive. Besides, in assay [20], the result was inactive. In [18], the concentration at half-maximal activity (AC50) is 14.2 µM (active).
For the compound `COC(=O)[C@H]1[C@H]2C[C@@H]3c4[nH]c5cc(OC)ccc5c4CCN3C[C@H]2C[C@@H](OC(=O)c2cc(OC)c(OC)c(OC)c2)[C@@H]1OC`, the outcome in assay [1], in assay [2], in assay [3], in [5], in assay [7] and in [8] was inactive. Further, the result in assay [9], in [11], in assay [12], in assay [13], in assay [14] and in assay [16] was inactive. For the same compound, the result in [17], in assay [19] and in assay [20] was inactive. Further, the AC50 is 8.87 µM (active) in assay [4], 21.3 µM (active) in assay [6], 16.9 µM (active) in assay [10] and 16.9 µM (active) in assay [18].
On to `C/C=C/c1ccc(OC)cc1`, for which the result in assay [1], in [2], in [3], in assay [4], in assay [5] and in [6] was inactive. Besides, the outcome in assay [7], in assay [8], in [9], in assay [10], in assay [11] and in [12] was inactive. In addition, the result in assay [13], in assay [14], in assay [15], in [16], in assay [17] and in assay [18] was inactive. The result in assay [19] and in assay [20] was inactive.
For the compound `Cc1cc(SC2=C(O)C[C@@](CCc3ccc(N)cc3)(C(C)C)OC2=O)c(C(C)(C)C)cc1CO`, the outcome in assay [1], in [2], in assay [3], in [4], in assay [5] and in assay [6] was inactive. Also, the result in assay [7], in [8], in assay [9], in assay [10], in assay [11] and in [12] was inactive. Also, the result in assay [13], in [14], in [15], in assay [16], in assay [17] and in [18] was inactive. Besides, the outcome in assay [19] and in assay [20] was inactive.
For the compound `C=CCCCCCCCCCCCC`, the outcome in assay [1], in assay [2], in assay [3], in assay [4], in [5] and in [6] was inactive. In addition, the outcome in assay [7], in [8], in assay [9], in assay [10], in assay [11] and in [12] was inactive. Besides, the result in assay [13], in [14], in assay [15], in assay [16], in [17] and in assay [18] was inactive. Moreover, the outcome in assay [19] and in [20] was inactive.
On to `COc1ccc(C(=O)Nc2nc3ccccc3c(NCc3ccccc3)c2C#N)cc1`, for which the outcome in assay [1], in [2], in assay [3], in assay [5], in [6] and in [7] was inactive. Besides, the outcome in assay [8], in assay [9], in assay [10], in [11], in assay [12] and in assay [13] was inactive. Further, the result in assay [14], in [16], in assay [17], in assay [19] and in assay [20] was inactive. Further, the figures for the AC50 in [4], in assay [15] and in [18] were 9.66 µM (active), 2.8 µM (active) and 5.53 µM (active), respectively.
`CCCCCCCCCCCCCCCCO`: the outcome in [1], in assay [2], in assay [3], in assay [4], in assay [5] and in assay [6] was inactive. The result in assay [7], in [8], in [9], in assay [10], in assay [11] and in assay [12] was inactive. In addition, the result in [13], in [14], in assay [15], in assay [16], in assay [17] and in [19] was inactive. Besides, in [20], the result was inactive. Besides, in assay [18], the half-maximal activity concentration (AC50) was 6.73 µM (active).
